# HP1b chromo inh – HTS for Inhibitors of HP1-beta Chromodomain Interactions with Methylated Histone Tails. Chromobox protein homolog 1 (Homo sapiens), P83916. AlphaScreen HP1-beta / biotin-H3K9me3 peptide binding. Potency, µM (doses to about 114 µM), for inactives: at the top dose activity change, negative = inhibition, actives largely listed as inhibitors. 0.56% of 390,000 active. AID 540317, 2011; note: potency is the fitted concentration of half-maximal effect; nearly all actives have a fitted effect of over 70% in size
#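 AlphaScreen: HP1-beta (50 nM) preformed 30 min with biotin-H3(1-18)K9me3 peptide (50 nM) in PBS pH 7.4, 0.01% Tween-20. Compound added for 30 min at RT, then streptavidin donor/nickel chelate acceptor beads (10 ug/mL) for 30 min.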
# Six1-Eya2 inh – qHTS Assay for Inhibitors of the Six1/Eya2 Interaction; AlphaScreen GST-Six1/His-Eya2 binding, biochemical; active compounds read low; Homeobox protein SIX1 (Homo sapiens) + Protein phosphatase EYA2 (Homo sapiens), …; 0.56% of 360,000 active; activity change, % (no concentration beside the values); AID 651725, 2012; in the data active = activity change below about -65%; inconclusive = mostly about -30% to -63%; note: % is set by controls: 0 for no effect and ±100 for the full control effect
# Target sequence (O00167 whole entry, looked up): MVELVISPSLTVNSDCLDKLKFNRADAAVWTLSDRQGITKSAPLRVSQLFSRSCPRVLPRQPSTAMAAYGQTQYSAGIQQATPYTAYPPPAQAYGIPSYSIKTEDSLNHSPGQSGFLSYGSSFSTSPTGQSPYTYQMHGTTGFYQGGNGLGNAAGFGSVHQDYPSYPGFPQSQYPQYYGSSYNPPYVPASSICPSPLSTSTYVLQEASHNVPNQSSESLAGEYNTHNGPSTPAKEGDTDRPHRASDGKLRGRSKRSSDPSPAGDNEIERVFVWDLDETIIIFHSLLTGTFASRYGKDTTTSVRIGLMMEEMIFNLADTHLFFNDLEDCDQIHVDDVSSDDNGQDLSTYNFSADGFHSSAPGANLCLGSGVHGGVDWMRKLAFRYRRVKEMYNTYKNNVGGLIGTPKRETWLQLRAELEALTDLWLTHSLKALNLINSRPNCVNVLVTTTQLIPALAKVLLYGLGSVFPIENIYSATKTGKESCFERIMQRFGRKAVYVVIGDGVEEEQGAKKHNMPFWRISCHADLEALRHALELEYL
# Target sequence (Q15475 whole entry, looked up): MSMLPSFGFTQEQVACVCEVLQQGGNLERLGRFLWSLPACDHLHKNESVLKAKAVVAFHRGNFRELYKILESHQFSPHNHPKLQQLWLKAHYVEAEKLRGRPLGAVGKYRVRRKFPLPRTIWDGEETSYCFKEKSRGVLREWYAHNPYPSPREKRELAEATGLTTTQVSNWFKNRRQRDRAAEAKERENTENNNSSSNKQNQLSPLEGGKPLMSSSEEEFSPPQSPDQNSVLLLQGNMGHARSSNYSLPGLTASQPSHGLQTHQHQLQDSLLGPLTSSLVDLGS
#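 AlphaScreen luminescence read after one hour at 37 °C in darkness. Pin-transferred compounds met GST-Six1 and His-Eya2 protein (5X stock 250 nM/500 nM) plus glutathione donor and Ni-chelate acceptor beads (5X, 50 ug/mL).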
# G9a block – qHTS Assay for Inhibitors of Histone Lysine Methyltransferase G9a; Histone-lysine N-methyltransferase EHMT2 (Homo sapiens), Q96KQ7; G9a H3K9 monomethylation, AlphaScreen, 2 h; Potency, µM (series often up to 102 µM), for the others: at the top dose activity, negative = inhibition, actives largely listed as inhibitors; 8.8% of 350,000 active; AID 504332, 2011; note: potency is the fitted concentration of half-maximal effect; % is set by controls: 0 for no effect and ±100 for the full control effect; nearly all actives have a fitted effect of over 75% in size
#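 AlphaScreen detection with an anti-monomethyl H3K9 antibody quantified product after a 2 h room-temperature reaction containing 500 nM biotinylated H3K9 peptide, 20 µM SAM and 20 nM enzyme, which had been preincubated 15 min with compound.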
# CtBP-E1A inh – qHTS Assay for Inhibitors of the CtBP/E1A Interaction; CtBP / adenovirus E1A interaction (AlphaScreen); AlphaScreen GST-E1A/His-CtBP binding, 1536-well; active compounds read low; activity change, % (no concentration beside the values); 0.49% of 340,000 active; AID 651724, 2012; in the data active = activity change below about -65%; inconclusive = mostly about -30% to -63%; note: % is set by controls: 0 for no effect and ±100 for the full control effect
#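 Homogeneous bead-based format: GST-tagged E1A captured on glutathione donor beads, His-tagged CtBP on nickel acceptor beads; compounds precede bead addition by 2 h at 37 °C.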
# JMJD2A Tudor – qHTS Assay for Inhibitors of JMJD2A-Tudor Domain. 4.4% of 390,000 active. AlphaScreen JMJD2A-Tudor / H3K4me3 peptide binding. Potency, µM (highest dose often 114 µM), inactives show top-dose activity change, negative = inhibition, actives largely listed as inhibitors. Lysine-specific demethylase 4A (Homo sapiens), O75164; note: potency is the fitted concentration of half-maximal effect; % is set by controls: 0 for no effect and ±100 for the full control effect; nearly all actives have a fitted effect of over 50% in size
# BAZ2B inh – qHTS Assay for Inhibitors of BAZ2B. Bromodomain adjacent to zinc finger domain protein 2B (Homo sapiens), Q9UIF8. AlphaScreen BAZ2B-H3K14Ac peptide displacement. Potency, µM (top dose mostly 114 µM), for the others: at the highest dose activity change, negative = inhibition, most hits filed as inhibitors. 4.4% of 360,000 active. AID 504333, 2011; note: potency is the fitted concentration of half-maximal effect; % is set by controls: 0 for no effect and ±100 for the full control effect; nearly all actives have a fitted effect of over 60% in size
#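 In this displacement format the biotinylated H3(5-23) peptide acetylated at Lys14 serves as ligand at 50 nM, with BAZ2B at 50 nM in PBS pH 7.4 containing 0.01% Tween-20. Donor and acceptor beads are 10 ug/mL final.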
# Starred values were filed as active, the others as inactive; ? = inconclusive; · = no result shown; [ ] = dose if it differs, or a comment. A selection: hits, their analogues and other compounds. The true share with any hit is near 10%. Unless noted, calls come from the whole dose curve; as a rule, active = well fitted inhibition curve with a large enough effect; inconclusive = small, poorly fitted or top-dose-only effect; inactive = no such curve, though single readings can be large or run the other way.
SMILES,HP1b chromo inh,Six1-Eya2 inh,G9a block,CtBP-E1A inh,JMJD2A Tudor,BAZ2B inh
CCCN(CC(=O)Nc1cccc(S(N)(=O)=O)c1)CC(=O)Nc1ccc(F)c(F)c1F,44%,12,13%,7,-4%,-9%
COc1ccc(-n2nnnc2CNC(=O)C(=O)c2c(C)[nH]c3ccccc23)cc1,11%,-4,6%,-2,-7%,-10%
OCCn1c(-c2ccc(F)cc2)csc1=Nc1ccccc1,?,-26,20µM*,-9,?,25µM*
Cc1ccc(C(=O)Nc2cc3cc(Cl)ccc3oc2=O)cc1,28%,·,8%[59 µM],·,-19%,5%
O=C(CSc1nnc(-c2ccco2)o1)NC(=O)Cc1ccccc1,16%,-3,?,-2,-17%,79µM*
COc1cc(/C=C2/SC(=S)N(CC(=O)O)C2=O)ccc1OC(=O)c1ccco1,-25%,-19,45µM*,-15,-24%,-37%
COc1ccc(N2CCN(C(=O)c3c(C)nn(-c4ccc(F)cc4)c3-n3cccc3)CC2)cc1,-9%,·,?,·,?,-24%
CCN(CC)c1ccc(Nc2cc3n(c(=O)n2)CCc2cc(OC)c(OC)cc2-3)cc1,?,?,20µM*,-84*,45µM*,22µM*
CCOC(=O)CCCCC(=O)c1[nH]c(=O)[nH]c1CSc1nc(C)cc(=O)[nH]1,18%,0,?,0,?,50µM*
O=S(=O)(c1ccccc1)N1CCN(Cc2ccccc2)CC1,24%,3,21%,-2,-22%,-4%
CCOc1ccc(CNCc2c(C(=O)O)c(C)n(Cc3ccc(C)cc3)c2C)cc1,28%,·,5%[59 µM],·,-24%,-30%
Cc1ccc2cc(CCNC(=O)c3ccco3)c(=O)[nH]c2c1,17%,2,?,0,-16%,-1%
O=C(/C=C/c1ccc2c(c1)OCO2)c1ccc(O)cc1O,-7%[57 µM],0,·,0,?,·
CC(C)CCn1c(O)c(N=Nc2ccccn2)c2ccccc21,64%,16,32%[59 µM],12,-9%,-1%
COc1ccc(CCNCc2c(C(=O)O)c(C)n(Cc3c(F)cccc3Cl)c2C)cc1OC,0%,·,-32%[59 µM],·,-25%,?
Cc1cc(C)cc(OCc2cc(=O)n3cc(C)sc3n2)c1,31%,·,-4%[59 µM],·,1%,-1%
CCCN(CCO)Cc1ccc(F)c(Br)c1,?,8,16µM*,4,14µM*,79µM*
Fc1ccc(C(NCCc2ccc(Cl)cc2)c2nnc(-c3ccccc3Cl)o2)cc1 (stereo not given),92%,·,116%[59 µM],·,50%,70%
O=C(NC(=S)N1CCN(Cc2ccccc2)CC1)c1ccco1,6%,2,50µM*,5,-23%,-28%
Clc1cccc(-c2csc(Nc3cccnc3)n2)c1,13%,-11,45µM*,-17,-7%,-3%
O=[N+]([O-])c1cc(-n2cccc2)ccc1N1CCOCC1,71µM*,?,?,3,50µM*,35µM*
Cc1c(C(=O)NC2CC(=O)N(c3ccc4c(c3)OCCO4)C2)cccc1[N+](=O)[O-] (stereo not given),-8%,4,1%,0,-12%,6%
CC(C)OC(=O)c1nnn(-c2nonc2N)c1CN1CCCCCC1,30%,-5,?,6,-29%,4%
O=S(=O)(O)c1ccc(N=NNc2ccc(Br)cc2)cc1,8%,-17,25µM*,-3,-20%,-20%
CC(C)(O)C1Cc2cc(/C=C/C(=O)O)c(O)cc2O1 (stereo not given),?,5,2µM*,-14,4µM*,20µM*
SMILES,HP1b chromo inh,Six1-Eya2 inh,G9a block,CtBP-E1A inh,JMJD2A Tudor,BAZ2B inh
O=C(N1CCOCC1)N1CCN(c2nc(-c3ccccc3)cs2)CC1,7%,-11,45µM*,-1,-26%,?
O=C1C=CC(=Nc2ccc3c(c2)C(=O)c2ccccc2-3)O1,20%[57 µM],?,·,?,-23%,·
O=C(/C=C/c1ccc(OC(F)F)cc1)OCC(=O)N1CCc2ccccc21,17%,3,45µM*,-1,-14%,7%
CC(C)(C)c1ccc(C2CC2C(=O)N/N=C\c2ccc[nH]2)cc1 (stereo not given),?,-29,40µM*,-23,56µM*,?
COc1ccc(/C=C2\C(=O)N(c3c(Cl)cc(Cl)cc3Cl)N=C2NC(=O)c2cccc([N+](=O)[O-])c2)cc1,?,-79*,3%[59 µM],-2,?,?
COc1ccccc1NC(=O)CSCc1cc(=O)n2c(C)csc2n1,42%,9,5%,2,-11%,-24%
O=C(CN1C(=O)COc2ccc(S(=O)(=O)NC3CCCC3)cc21)NCc1ccccc1Cl,20%,·,6%[59 µM],·,-16%,3%
S=c1[nH]nc(-c2ccccc2)n1/N=C/C=C/c1ccco1,-19%,-11,1.3µM*,-1,20µM*,?
Cc1ccc(NC(=O)CSc2nc(-c3ccco3)nc3cc(=O)[nH]n23)cc1C,28%,·,?,·,-34%,40µM*
CCN(CC)S(=O)(=O)c1cccc(C(=O)N/N=C/c2cccc(O)c2O)c1,14%,-87*,0%[59 µM],-93*,-27%,8%
COc1ccc(-c2c[n+]3c4n2CCCCC4=C(c2ccccc2)C3)cc1,-5%,-8,14µM*,-7,40µM*,56µM*
COc1ccc(S(=O)(=O)N(C)CC(=O)N2CCN(c3ccccc3)CC2)cc1,13%,16,-2%,-13,-22%,-4%
CCOc1cc(/C=C2\C(=O)N(c3ccc(C(N)=O)cc3)N=C2C)ccc1OC(=O)c1cccs1,-21%,-7,45µM*,-2,-28%,50µM*
CCn1ccc2cc(S(=O)(=O)N3CCCN(C(=O)NCCOC)CC3)ccc21,26%[57 µM],·,-4%[59 µM],·,5%,5%
Cc1ccc(S(=O)(=O)Nc2ccccc2C(=O)OC(C)C(=O)Nc2ccc3ccccc3c2)cc1[N+](=O)[O-] (stereo not given),-1%,1,50µM*,-9,-30%,-38%
COc1c(Cl)cc(Cl)cc1CNCCNCC(C)O (stereo not given),38%,1,35µM*,3,?,-30%[57.1 µM]
CCCCNc1c(-c2ccccn2)nc2nc(C)cc(C)n12,·,-88*,·,?,·,·
CC(C)(C)c1onc(OCP(=O)(O)O)c1CC(N)C(=O)O (stereo not given),·,·,5.3µM*,·,·,·
